As a reminder, the AC50 is the concentration at which the activity in the assay is half-maximal.

Hit rate of the full screen: of about 16,000 compounds, about 5,100 (32%) were called active. Roughly 25% stayed inconclusive and do not appear here. Some of the results follow. Unmarked numbers belong to inactive results. The call rests on the fitted dose curve; in most records, active means well fitted curve in the direction sought with a large enough effect; inconclusive means small, poorly fitted or top-dose-only effect, or effect the other way; inactive means no such curve, though single readings can be large or run the other way.
On the % scale 0 is the no-effect control and ±100 the full control effect.

This assay deals with Cytochrome P450 3A4 (Homo sapiens) (UniProt P08684). Nature of the assay: Cytochrome panel assay with activity outcomes. To be noted: recombinant CYP, pro-luciferin dealkylation, luminescence, p450-cyp3a4; series mostly up to 57.1 µM.
Cytochrome P450 3A4 (Homo sapiens), sequence (P08684 whole entry, looked up): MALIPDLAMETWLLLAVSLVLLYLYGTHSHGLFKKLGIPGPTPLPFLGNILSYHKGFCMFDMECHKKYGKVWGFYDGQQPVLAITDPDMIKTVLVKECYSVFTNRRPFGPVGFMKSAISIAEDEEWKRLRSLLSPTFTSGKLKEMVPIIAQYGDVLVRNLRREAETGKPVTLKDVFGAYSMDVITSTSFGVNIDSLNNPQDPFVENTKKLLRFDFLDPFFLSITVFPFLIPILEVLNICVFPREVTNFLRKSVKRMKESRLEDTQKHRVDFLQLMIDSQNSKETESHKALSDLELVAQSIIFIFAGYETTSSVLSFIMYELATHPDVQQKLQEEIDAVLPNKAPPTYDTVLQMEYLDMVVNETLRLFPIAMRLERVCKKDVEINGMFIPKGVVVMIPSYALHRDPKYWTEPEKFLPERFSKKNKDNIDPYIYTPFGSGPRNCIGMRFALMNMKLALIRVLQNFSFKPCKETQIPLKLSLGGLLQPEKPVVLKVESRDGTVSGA
On to `Nc1nc(SCc2ccccc2Cl)cc(C(=O)O)n1`, for which the activity, negative = inhibition was -1.56% [at 11.4 µM].

On to `COc1cccc(/C=N/NC(=O)C(=O)NCc2cccnc2)c1`, for which the activity, negative = inhibition is -8.44% [at 2.29 µM]. For the molecule `CCCn1c2c(c(O)c(C(=O)NCc3ccccc3)c1=O)CCCC2`, the AC50 is 17.8 µM (active). Still for that read-out and setting: to `COc1cccc(-c2nc(NCc3ccccc3)c3ccccc3n2)c1` belongs 12.6 µM (active).

Turning to `CCN(CC)c1ncnc2c1sc1nc(C)cc(C)c12`, the AC50 was 12.6 µM (active). Same read-out and setting: the result for `O=C1CSC(c2ccccc2F)N1c1cc(Cl)ccc1O` (centres undefined) reads 25.1 µM (active); that for `CN(C)c1ccc(-c2cc(NCc3ccccc3)ncn2)cc1`, 15.8 µM (active); that for `NC(=S)Nc1cc2ccccc2c2ccccc12`, 15.8 µM (active). Same read-out and setting: the result for `Cc1c(NC(=O)Cn2ccc([N+](=O)[O-])n2)c(=O)n(-c2ccccc2)n1C` reads “inactive”. For `CCC(=O)c1ccc2c(c1)N(CCCN(C)C)c1ccccc1S2`, the AC50 result was “inactive”. In the case of `COc1cc(OC)cc(C(=O)Nc2ccccc2C(=O)N2CCCC2)c1`, the activity, negative = inhibition was -8.41% [at 2.29 µM]. With `O=c1n(CCCN2CCN(c3cccc(Cl)c3)CC2)nc2ccccn12`, the AC50 entry was “inactive”.

Consider `COc1cc(/C=C/C(=O)O)cc(S(=O)(=O)NCCCO)c1OC`, for which the activity, negative = inhibition was -24.1% [at 11.4 µM]. In the case of `COc1ccc(O[C@H]2C=C[C@@H](c3ccccc3)O[C@H]2COC(=O)N2CCCCC2)cc1`, the activity, negative = inhibition was -82.7% [at 11.4 µM].

Turning to `COc1ccc(/C=C/C(=O)NCc2cn(C)nc2C)cc1COc1ccc(Br)cc1`, the AC50 was 3.16 µM (active). Same read-out and setting: the result for `CCN(CC)c1ccc(N2C(=O)/C(=C/c3cccnc3)SC2=S)cc1` reads 5.62 µM (active). With `CN1CCN(c2ncc3nc(-c4ccc(Cl)cc4)c(=O)n(CCC#N)c3n2)CC1`, the AC50 entry is “inactive”. Turning to `Cc1nc2cc(NC(=O)CSc3nc4c(C)cccc4cc3C#N)ccc2s1`, the AC50 is 2.82 µM (active). Still for that read-out and setting: to `CC(=O)c1c(C(C)=O)c(C)n(NC(=O)c2ccccc2Cl)c1C` belongs “inactive”. Take `COc1cccc(CN2C(=O)N(C(C)C)C(N(O)C(=O)NC(C)C)C2(C)C)c1OC` (centres undefined): the activity, negative = inhibition is -12.5% [at 2.29 µM].

Regarding `CCOC(=O)CSc1nc2ccccc2c(=O)n1CC1CCC(C(=O)NCc2ccco2)CC1` (centres undefined), the AC50 is 5.01 µM (active). Take `COCCN(C(=O)Nc1ccc(OC)cc1OC)C1CCN(C(C)=O)CC1`: the AC50 entry is “inactive”. In the case of `COc1ccc(-n2c(=O)cnc3cnc(N4CCOCC4)nc32)cc1`, the AC50 entry is “inactive”. The same measure, in the same setting: the result for `COc1ccc(S(=O)(=O)N(CC(=O)N2CCCC2)Cc2ccccc2)cc1` reads 4.47 µM (active); that for `CS(=O)(=O)N1CCC[C@@]2(CCN(c3ncccn3)C2)C1`, “inactive”; that for `CCOCc1cnc(C)nc1NCC(=O)c1c(C)[nH]c2ccccc12`, “inactive”. `CN1CCN(CCCBr)CC1`: the activity, negative = inhibition is 9.1% [at 11.4 µM]. On to `CN(C)CC(CN(C)C)c1ccccn1`, for which the activity, negative = inhibition was -2.93% [at 11.4 µM]. As for `CN[C@@H](c1ccncc1)[C@@H](NC)c1ccncc1`, the AC50 was 5.01 µM (active). On to `COc1ccc(C(C(=O)NC2CCCCC2)N(C(=O)Cc2c[nH]c3ccccc23)c2ccc(NC(C)=O)cc2)cc1OC` (centres undefined), for which the AC50 was 3.16 µM (active). On the same count and under the same terms, the result for `CCNc1ncc2nc(-c3ccc(Cl)cc3)c(=O)n(C[C@H]3CCCO3)c2n1` reads “inactive”; that for `Cc1[nH]nc(-c2ccc(OCc3cnn(-c4ccccc4)c3)cc2O)c1Oc1ccc(F)cc1`, 14.1 µM (active); that for `COCCN(C(=O)C(C)C)c1nnc(-c2ccc(C)cc2)s1`, “inactive”. Regarding `COc1cc(N2CCOCC2)ncn1`, the AC50 result was “inactive”. The same measure, in the same setting: to `Cc1ccc(NC(=O)/C(=C\c2cccnc2)NC(=O)c2ccco2)cc1` belongs “inactive”. On the same count and under the same terms, to `CC(CCc1ccccc1)NS(=O)(=O)c1ccccc1` (centres undefined) belongs “inactive”; to `Cc1noc(C)c1-c1nccc(-n2ccnc2)n1`, 1.26 µM (active); to `CCOc1ccc(N=C2NC(=O)C(CC(=O)O)S2)cc1` (centres undefined), “inactive”. With `COCCn1nc2cc(C(=O)NCc3cc(C(F)(F)F)cc(C(F)(F)F)c3)ccc2c1OC`, the activity, negative = inhibition was 10.6% [at 2.29 µM]. The same measure, in the same setting: to `Cn1c(=O)c2[nH]c([C@@H]3CC(=O)C[C@H](c4nc5c([nH]4)c(=O)n(C)c(=O)n5C)N3)nc2n(C)c1=O` belongs 2.95% [at 11.4 µM]; to `CC(C)(C)n1ncc2c(=O)n(CC(=O)NCc3ccccc3Cl)cnc21`, -27.1% [at 11.4 µM]. Take `CCOC(=O)Cc1csc(NC(=O)c2c(-c3c(Cl)cccc3Cl)noc2C)n1`: the activity, negative = inhibition was -21.4% [at 2.29 µM]. On to `CCCOc1cc(N)ccc1C(=O)OCCN(CC)CC`, for which the activity, negative = inhibition was -30.4% [at 25.6 µM]. Consider `COc1ccc(NC(=O)C2CCN(C(=O)c3cccs3)CC2)c(OC)c1`, for which the AC50 was 28.2 µM (active). In the case of `CN(C)CCOC(=O)[C@@H](c1ccccc1)C1(O)CCCC1`, the AC50 result was “inactive”. Still for that read-out and setting: to `Cc1ccc(CNC(=O)Cc2csc(Nc3nc(=S)[nH]c4ccccc34)n2)cc1` belongs 1 µM (active).

Consider `CO[C@@H]1COC(=O)[C@H](C)NC(=O)[C@@H](C)COC(=O)CCC[C@H]1C`, for which the activity, negative = inhibition is -21.6% [at 11.4 µM]. `CCOC(=O)c1[nH]c2cc(OC)c(OC)cc2c1NC(=O)c1ccc2c(c1)OCO2`: the AC50 was 7.94 µM (active). Regarding `Cc1cnc(CNc2ncnc3ccc(-c4ccoc4)cc23)cn1`, the AC50 was 15.8 µM (active). On to `CO[C@H]1COC(=O)C/C=C\[C@H](C)[C@@H](NS(=O)(=O)c2ccc(C)cc2)COC(=O)C/C=C\[C@@H]1C`, for which the AC50 was 3.16 µM (active). The same measure, in the same setting: the result for `O=C(c1cc(C(F)(F)F)cc(C(F)(F)F)c1)N1CCC2(CC1)CN(c1ccccn1)C2` reads “inactive”; that for `COc1cc(/C=C(\C#N)C(=O)NCC2CCCO2)c([N+](=O)[O-])cc1OC` (centres undefined), “inactive”; that for `COc1cc(/C=N/NC(=O)c2cccnc2)ccc1OC(=O)c1ccco1`, 14.1 µM (active). On to `CC1CC(C)CN(C(=O)CSc2nnc(CSc3ncccn3)n2C)C1` (centres undefined), for which the activity, negative = inhibition is 3.75% [at 2.29 µM]. Take `Cc1ccnc(NS(=O)(=O)c2ccc(NC(=O)C3CCCNC3=O)cc2)n1` (centres undefined): the AC50 result is “inactive”. The same measure, in the same setting: to `Cn1c(OCc2ccc3c(c2)OCO3)nc2c1c(=O)n(Cc1ccc(Cl)c(Cl)c1)c(=O)n2C` belongs 3.55 µM (active); to `CC(C)CN(C)c1nc(N)c(C(=O)N=C(N)N)nc1Cl`, “inactive”; to `Cc1cccc(NC(=O)N(Cc2nc3ccccc3c(=O)[nH]2)C2CCCC2)c1`, 15.8 µM (active). Take `O=c1c(-c2ccccc2)nc2cncnc2n1-c1ccccc1`: the AC50 result is “inactive”.

The record behind these values is PubChem BioAssay AID1851 (National Center for Advancing Translational Sciences (NCATS), 2009).
